From ChEMBL document CHEMBL4513216, “Probing the Open Global Health Chemical Diversity Library for Multistage-Active Starting Points for Next-Generation Antimalarials” (ACS Infect Dis, 2020)
Screen size: about 69,000 compounds; about 8,600 (12%) showed an effect of 50% or more. Shown is part of a subset that was picked to be rich in strong results.

Each compound was assayed on Plasmodium berghei (assay: Screen against P. berghei liver stage (PbLuc), transformed with Luciferase, at 10uM). Conditions: tested at 10 uM.
Type: functional, HepG2

Q: For `COc1ccc(-n2cnnc2SCC(C)(C)O)cn1`, which INHIBITION is on record?
A: The INHIBITION was 1.28%.

Q: `CC(=O)N1CCN([C@@H]2CCC[C@@H](N(C)C(=O)C3CC3)[C@H]2O)CC1` was tested. Which INHIBITION did it give?
A: Its INHIBITION is 45.6%.

Q: With `O=C(NS(=O)(=O)Cc1ccc(F)cc1)C1CCOc2ccccc21` (configuration not stated) as the compound, how does the INHIBITION read?
A: Its INHIBITION is 50.7%.

Q: How did the INHIBITION turn out when `O=C(C[C@@H]1COC[C@H]2CN(C3CCC3)C[C@@H]12)NCc1cccnc1` was run?
A: Its INHIBITION is 27.5%.

Q: How did the INHIBITION turn out when `CC(=O)N1N=C(c2ccco2)OC1C(=O)N(CC(C)C)CC(C)C` (configuration not stated) was run?
A: The INHIBITION was -33%.

Q: With `O=C(c1csc(-c2nnc[nH]2)n1)N1CCCCC1Cn1cccn1` (configuration not stated) as the compound, how does the INHIBITION read?
A: The INHIBITION was 18.2%.

Q: `COc1ccc(CN2CC[C@H](c3nc4cccc(C(N)=O)c4[nH]3)C2)cc1` was tested. Which INHIBITION did it give?
A: Its INHIBITION is 22.3%.

Q: Which INHIBITION does the source give for `O=C(CCc1ccccc1F)NS(=O)(=O)c1ccc2c(c1)OCCO2` here?
A: The INHIBITION was 50.3%.

Q: With `CSCc1noc(CNC(=O)C2CCN(C(=O)C3CC3)CC2)n1` as the compound, how does the INHIBITION read?
A: The INHIBITION was 23%.

Q: For `CC(C)c1nc2c(n1C)CCN(Cc1nc(-c3ccsc3)no1)C2`, which INHIBITION is on record?
A: The INHIBITION was 47.6%.

Q: For `CCc1noc(C)c1C(=O)N1CCCC1Cn1cccn1` (configuration not stated), which INHIBITION is on record?
A: The INHIBITION was 45.7%.

Q: `CCCC1(CO)CCCN(Cc2nccs2)C1` (configuration not stated) was tested. Which INHIBITION did it give?
A: Its INHIBITION is 81.6%.

Q: With `CC(Cn1cncn1)NC(=O)c1cn(Cc2ccccc2F)nn1` (configuration not stated) as the compound, how does the INHIBITION read?
A: Its INHIBITION is 68.8%.

Q: Which INHIBITION does the source give for `CC[C@H](C)[C@H](N)C(=O)Nc1nc(-c2cnc(N(C)C)nc2)cs1` here?
A: The INHIBITION was 21.9%.

Q: With `CC(C)Nc1nc(-c2ccccc2)nc2c1CCN(C(=O)CC#N)CC2` as the compound, how does the INHIBITION read?
A: Its INHIBITION is 72%.

Q: Which INHIBITION does the source give for `O=C1O[C@@H]2CN(Cc3cc4ccccc4o3)C[C@@H]2N1Cc1ccccn1` here?
A: The INHIBITION was 55%.

Q: How did the INHIBITION turn out when `CCS(=O)(=O)Nc1ccc2c(c1)C1(CCOCC1)CN2C` was run?
A: Its INHIBITION is 46.6%.

Q: For `COCC(=O)N1CCO[C@H]2[C@H](OCc3cccnc3)CC[C@@H]21`, which INHIBITION is on record?
A: The INHIBITION was -15.7%.

Q: How did the INHIBITION turn out when `Cc1ccc(CN2C[C@@H]3COC[C@@H](NS(C)(=O)=O)[C@@H]3C2)o1` was run?
A: Its INHIBITION is -6.02%.

Q: How did the INHIBITION turn out when `CC(CNS(C)(=O)=O)c1ccc(F)c(F)c1` (configuration not stated) was run?
A: Its INHIBITION is 60.4%.

Q: `Cc1nc2c(c(=O)n1C)CCN(C(=O)CCc1ccccc1O)CC2` was tested. Which INHIBITION did it give?
A: The INHIBITION was 14.3%.

Q: `CCS(=O)(=O)N1CCc2cc(C(=O)NC)c(N(C)C)nc2CC1` was tested. Which INHIBITION did it give?
A: The INHIBITION was 19.8%.

Q: For `Cc1c(F)cccc1S(=O)(=O)N(C)CC(C)O` (configuration not stated), which INHIBITION is on record?
A: The INHIBITION was -37.6%.

Q: For `CN(C)c1cccc(C(=O)N2CCC(c3n[nH]c(C4CC4)n3)CC2)c1`, which INHIBITION is on record?
A: The INHIBITION was 13.3%.

Q: How did the INHIBITION turn out when `Cc1noc(C(C)C)c1C(=O)NCC1CCCN1Cc1ccccc1` (configuration not stated) was run?
A: Its INHIBITION is 24.1%.

Q: With `Cn1cccc1C(=O)NCc1cn2c(n1)CN(c1ncccn1)CC2` as the compound, how does the INHIBITION read?
A: The INHIBITION was -0.453%.

Q: With `Cc1ccc(-c2n[nH]cc2CNCC2CCS(=O)(=O)C2)o1` (configuration not stated) as the compound, how does the INHIBITION read?
A: The INHIBITION was -29.4%.

Q: How did the INHIBITION turn out when `CC(C)CCN1CCC2(CC1)CN(C(=O)c1cnccn1)CCO2` was run?
A: Its INHIBITION is -12.6%.

Q: With `CNC(=O)NC(=O)CSc1ccc2c(c1)CCC2` as the compound, how does the INHIBITION read?
A: Its INHIBITION is 54.3%.

Q: For `Cc1ccc(CN2C[C@@H]3COC[C@H](NS(C)(=O)=O)[C@@H]3C2)s1`, which INHIBITION is on record?
A: Its INHIBITION is -1.36%.

Q: For `Cc1cccnc1Nc1nccc(C2CN(CC(N)=O)C2)n1`, which INHIBITION is on record?
A: The INHIBITION was -4.51%.

Q: Which INHIBITION does the source give for `NC(=O)c1cc(-c2cccc(C(=O)O)c2)cs1` here?
A: The INHIBITION was 29.8%.

Q: How did the INHIBITION turn out when `Cc1nc(C2CCCN2C(=O)Cc2cccc(F)c2)nc(O)c1C` (configuration not stated) was run?
A: Its INHIBITION is 11.1%.

Q: Which INHIBITION does the source give for `CN(Cc1ccc(O)cc1)C(=O)NC1CCCN(c2ncccn2)C1` (configuration not stated) here?
A: Its INHIBITION is 18.9665%.

Q: How did the INHIBITION turn out when `O=C(c1cc2c(s1)CCCC2)N1CCCC1Cn1cccn1` (configuration not stated) was run?
A: The INHIBITION was 0.411%.

Q: `COc1cc(Cc2nc3c([nH]2)CC(C)(C)CNC3=O)cc(OC)c1` was tested. Which INHIBITION did it give?
A: The INHIBITION was 59.4%.

Q: For `COC(=O)CN(C(=O)c1ccc(-n2ccnc2)cc1)C1CC1`, which INHIBITION is on record?
A: Its INHIBITION is 6.23%.

Q: Which INHIBITION does the source give for `O=c1cc(Cn2cncn2)nc2n1CCCN(CCN1CCCC1)C2` here?
A: The INHIBITION was 16.6%.

Q: For `c1ccc(OCC2CC2)c(CNC2CCc3ncnn3C2)c1` (configuration not stated), which INHIBITION is on record?
A: The INHIBITION was 8.383%.

Q: `Cc1noc(C)c1CN(C)Cc1csc(-c2ccccc2F)n1` was tested. Which INHIBITION did it give?
A: Its INHIBITION is 62.8%.

Q: Which INHIBITION does the source give for `CN1CCC(Oc2ccc(NC(=O)c3ccccc3Br)cc2)CC1` here?
A: Its INHIBITION is 51.8%.

Q: Which INHIBITION does the source give for `CCN(C)c1ncnc2c1CCN(C(=O)c1ccccn1)CC2` here?
A: The INHIBITION was -54.5%.

Q: For `CC(NCc1cnc(N2CCOCC2)s1)c1ccc(Cl)s1` (configuration not stated), which INHIBITION is on record?
A: Its INHIBITION is -19.1%.

Q: Which INHIBITION does the source give for `CCCC(NC(=O)c1cc(C)c(F)cc1F)c1nnn[nH]1` (configuration not stated) here?
A: The INHIBITION was 58.5%.

Q: For `CN(C)CCN(C)S(=O)(=O)CC1CCOCC1`, which INHIBITION is on record?
A: The INHIBITION was 30.2%.

Q: With `CS(=O)(=O)CCNC(=O)N1CC2(CCCC2)c2ccccc21` as the compound, how does the INHIBITION read?
A: The INHIBITION was -8.91%.

Q: How did the INHIBITION turn out when `COCCN(Cc1cnn(C)c1)c1nc(C)nc2sccc12` was run?
A: The INHIBITION was -39.2%.

Q: Which INHIBITION does the source give for `O=C(Nc1nnc(C(F)F)s1)N[C@H](CCO)c1ccccc1` here?
A: Its INHIBITION is 20.9%.

Q: With `CCc1cc(N2CCC(n3cc(C(=O)NCC(C)C)nn3)CC2)ncn1` as the compound, how does the INHIBITION read?
A: The INHIBITION was 71.4%.

Q: Which INHIBITION does the source give for `CCc1nn(C)c(Cl)c1CN1C[C@@H](NC(=O)N(C)C)[C@H](C(C)C)C1` here?
A: Its INHIBITION is 59.7%.

Q: How did the INHIBITION turn out when `COCCN1CCC2(COCCN(C(=O)Cc3cccs3)C2)C1` (configuration not stated) was run?
A: The INHIBITION was -58.7%.

Q: Which INHIBITION does the source give for `CC(C)c1nc(CN(C)Cc2ccc(O)c(C(=O)O)c2)cs1` here?
A: Its INHIBITION is -14.1%.

Q: Which INHIBITION does the source give for `Cn1cc(C(=O)N2CCCC(c3ncc[nH]3)C2)cn1` (configuration not stated) here?
A: Its INHIBITION is -24.9%.

Q: How did the INHIBITION turn out when `Cc1cc(C(=O)N2CCO[C@H]3[C@H](OCCN(C)C)CC[C@@H]32)c(C)[nH]1` was run?
A: The INHIBITION was 24.3%.

Q: Which INHIBITION does the source give for `COc1cccc(S(=O)(=O)NC(=O)CCC2CCCO2)c1` (configuration not stated) here?
A: The INHIBITION was -9.76%.

Q: Which INHIBITION does the source give for `Cc1ncc2c(c1-c1noc(-c3cscn3)n1)CCNC2` here?
A: The INHIBITION was 58.8%.

Q: `CO[C@@H]1CO[C@@]2(CCN(C(=O)COc3ccccc3C)C2)C1` was tested. Which INHIBITION did it give?
A: The INHIBITION was 71%.

Q: How did the INHIBITION turn out when `CCN1CCN(c2nc3cn(-c4cnn(CC)c4)c(=O)c-3c[nH]2)CC1` was run?
A: Its INHIBITION is 36.6%.

Q: For `O=C(NCc1ccccc1)N1C[C@@H]2C[C@H](C(=O)N3CCCC3)[C@H](C1)O2`, which INHIBITION is on record?
A: The INHIBITION was 15.3%.

Q: With `O=C(c1ccnc(-n2cnnc2)c1)N1CCCC2(CCOC2)C1` (configuration not stated) as the compound, how does the INHIBITION read?
A: Its INHIBITION is 39.4%.

Q: How did the INHIBITION turn out when `c1cnn(C[C@@H]2C[C@@H]3CN(CC4CC4)CC[C@@H]3N2c2nccs2)c1` was run?
A: Its INHIBITION is 79.2%.

Q: With `Cc1ccc(NCc2cccc3cn[nH]c23)cc1OC1CCOC1` (configuration not stated) as the compound, how does the INHIBITION read?
A: The INHIBITION was -16.8%.

Q: With `Cc1cc(N(C)C)nc(C2COCCN2Cc2nccn2C)n1` (configuration not stated) as the compound, how does the INHIBITION read?
A: The INHIBITION was 20.6%.

Q: For `Cc1cc(=O)n(CC(=O)Nc2ccc(Cl)cc2)nc1C`, which INHIBITION is on record?
A: Its INHIBITION is 25%.

Q: Which INHIBITION does the source give for `Cc1nc(S(=O)(=O)N2CCSC3(CCCCC3)C2)cn1C` here?
A: Its INHIBITION is -12.1%.

Q: For `COc1ccc(C)cc1CN(Cc1ncc(C)o1)C1CCN(C)C1` (configuration not stated), which INHIBITION is on record?
A: The INHIBITION was 23.7%.

Q: For `COc1ccc2c(OCC(=O)NC(C)(C)C)ccnc2c1`, which INHIBITION is on record?
A: The INHIBITION was 29.6%.

Q: How did the INHIBITION turn out when `CNc1cncc(C2CCCN2C(=O)c2ccc3nc(C)[nH]c3c2)n1` (configuration not stated) was run?
A: The INHIBITION was 2.6%.

Q: `COc1cc(N2CCC3(CCCN(C(=O)c4cccnc4)C3)C2)ncn1` (configuration not stated) was tested. Which INHIBITION did it give?
A: Its INHIBITION is 19.8%.

Q: For `CCn1ccc(-c2cc(NCCCOc3ccccc3C)nc(C)n2)n1`, which INHIBITION is on record?
A: The INHIBITION was 82.4%.

Q: Which INHIBITION does the source give for `Cc1cc(C)cc(OCC(=O)N2CCC2)c1` here?
A: Its INHIBITION is -5.22%.

Q: Which INHIBITION does the source give for `Cc1nc(CN2CCN(C(=O)NC(C)Cn3ccnc3)CC2)cs1` (configuration not stated) here?
A: Its INHIBITION is -28.2%.

Q: `COc1ccc(-n2cc3[nH]c(=O)n(C(C)C)n3c2=O)cc1` was tested. Which INHIBITION did it give?
A: Its INHIBITION is -12.5%.

Q: `CCNC(=O)C1CCCN(c2ccc3ccc(F)cc3n2)C1` (configuration not stated) was tested. Which INHIBITION did it give?
A: Its INHIBITION is 20.8%.

Q: For `CC(=O)Cn1ncc(N2CCOCC2)cc1=O`, which INHIBITION is on record?
A: The INHIBITION was -10.5%.

Q: `O=C(CCOc1ccccc1F)NC1CCCN(c2ccccn2)C1` (configuration not stated) was tested. Which INHIBITION did it give?
A: Its INHIBITION is -3.71%.

Q: With `Nc1nccnc1C1CN(Cc2ccc(OCC(=O)O)cc2)CCO1` (configuration not stated) as the compound, how does the INHIBITION read?
A: The INHIBITION was -22.5%.
